# Measurements as given in PubChem BioAssay (NCI).
# Where “and” joins values, the source holds several entries; their conditions need not be identical. Equal entries are not always repeated. The panel holds about 79,000 compounds, 15% with a hit somewhere; the sample as a whole holds those more often. A structure can be active in one record and inactive in another. Calls of active or inactive are those of the source. Cut-off read from the data, not from the text of the source: active = growth inhibition above about 70%; inactive = the rest.
# Experiments:
# [1] = NCI Yeast Anticancer Drug Screen. Data for the rad52 strain (AID 147);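 note: 0% = growth of vehicle-treated control cultures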; conditions: S. cerevisiae rad52 mutant growth inhibition, stronger effect = higher value
# Procedure, shortened: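 DNA repair-defective yeast; compound exposure; growth scored against vehicle controls.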
# [2] = NCI Yeast Anticancer Drug Screen. Data for the wt1 strain (AID 149);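 note: 0% = growth of vehicle-treated wt1 cultures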; conditions: S. cerevisiae wt1 strain (SPY 50644) growth inhibition, stronger effect = higher value
# Procedure, shortened: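 The wt1 strain was treated with compounds, and growth was compared with vehicle-treated cultures to give inhibition.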
# [3] = NCI Yeast Anticancer Drug Screen. Data for the mgt1 strain (AID 153); conditions: S. cerevisiae mgt1 mutant growth inhibition, stronger effect = higher value
# Procedure, shortened: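 Growth inhibition relative to vehicle controls was scored for the mgt1 yeast strain after compound exposure.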
# [4] = NCI Yeast Anticancer Drug Screen. Data for the rad50 strain (AID 155);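 note: 0% = growth of vehicle-only cultures of the same strain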; conditions: S. cerevisiae rad50 strain growth inhibition, stronger effect = higher value
# Procedure, shortened: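 Cells are treated with compound, grown, and their growth is then scored against vehicle-only cultures of the same repair-deficient yeast strain.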
# [5] = NCI Yeast Anticancer Drug Screen. Data for the mec2-1 strain (AID 157); conditions: S. cerevisiae mec2-1 strain, stronger effect = higher value
# Procedure, shortened: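 Growth inhibition is read against vehicle-treated controls after compound exposure of the mec2-1 yeast strain, which is defective in DNA damage repair or cell cycle control.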
# [6] = NCI Yeast Anticancer Drug Screen. Data for the rad14 strain (AID 159);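 note: 0% = growth of vehicle-treated control cultures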; conditions: S. cerevisiae rad14 strain growth inhibition, stronger effect = higher value
# Procedure, shortened: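 Readout: yeast growth inhibition, referenced to vehicle-only cultures. Strain bears a defined alteration in DNA damage repair.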
# [7] = NCI Yeast Anticancer Drug Screen. Data for the sgs1 mgt1 strain (AID 161);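 note: 0% = growth of cultures given vehicle only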; conditions: S. cerevisiae sgs1 mgt1 strain, stronger effect = higher value
# Procedure, shortened: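 Growth of a repair-deficient yeast mutant was monitored after compound treatment and expressed as inhibition relative to vehicle-treated cultures.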
# [8] = NCI Yeast Anticancer Drug Screen. Data for the CLN2oe strain (AID 163);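 note: 0% = growth of vehicle-only control cultures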; conditions: S. cerevisiae CLN2oe strain, stronger effect = higher value
# Procedure, shortened: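 Compound-treated yeast; growth vs vehicle ctrl = % inhibition. Genetically altered strain (cell-cycle control).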
# [9] = NCI Yeast Anticancer Drug Screen. Data for the cln2 rad14 strain (AID 165);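 note: 0% = growth equal to vehicle treated cultures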; conditions: S. cerevisiae cln2 rad14 strain, stronger effect = higher value
# Procedure, shortened: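 Growth inhibition, relative to vehicle-treated controls, is the read-out. The test organism is a yeast strain with defined genetic alterations, cln2 rad14.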
# [10] = NCI Yeast Anticancer Drug Screen. Data for the bub3 strain (AID 167); conditions: S. cerevisiae bub3 mutant strain, stronger effect = higher value
# Procedure, shortened: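 Part of a panel of yeast mutants defective in DNA damage repair or cell cycle regulation. Each strain is grown with compound, and inhibition is calculated relative to solvent-treated cultures.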
# [11] = NCI Yeast Anticancer Drug Screen. Data for the wt2 strain (AID 169);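 note: 0% = growth of vehicle-treated yeast cultures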; conditions: S. cerevisiae wt2 strain growth inhibition, stronger effect = higher value
# Procedure, shortened: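 Compound exposure of yeast; growth compared with vehicle controls; inhibition reported.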
# [12] = NCI Yeast Anticancer Drug Screen. Data for the mlh1 strain (AID 171);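 note: 0% = growth of vehicle-treated control cultures of the same strain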; conditions: S. cerevisiae mlh1 strain growth inhibition, stronger effect = higher value
# Procedure, shortened: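 Compounds are applied to a genetically altered yeast strain, and its growth is compared with that of vehicle-treated cultures to give percent inhibition.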
# [13] = NCI Yeast Anticancer Drug Screen. Data for the sgs1 strain (AID 173);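 note: 0% = growth of vehicle-only control cultures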; conditions: S. cerevisiae sgs1 mutant, stronger effect = higher value
# Procedure, shortened: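 Compounds applied to genetically altered yeast; growth compared with vehicle-treated cultures to give % inhibition.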
# [14] = NCI Yeast Anticancer Drug Screen. Data for the mlh1 rad18 strain (AID 175); conditions: S. cerevisiae mlh1 rad18 strain growth inhibition, stronger effect = higher value
# Procedure, shortened: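 Cells of a genetically altered yeast strain, deficient in DNA damage repair, were treated with compound. Their growth was then compared with that of vehicle-treated cultures to give inhibition.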
# [15] = NCI Yeast Anticancer Drug Screen. Data for the rad18 strain (AID 177); conditions: S. cerevisiae rad18 mutant growth inhibition, stronger effect = higher value
# Procedure, shortened: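 Compounds are applied to a repair-deficient yeast strain, and growth is compared with that of vehicle-treated cultures to give percent inhibition.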
# [16] = at 5.0 µM (retest, dose inferred, filed as 0.5)
# [17] = at 50.0 µM (retest, dose inferred, filed as 5.0)
smiles,measurement,setting,value
O=C(NNc1ccccc1)C(O)C(O)C(O)C(O)C(O)CO (stereo not drawn),growth inhibition,[1]; at 1.2 µM,3% (inactive)
same,growth inhibition,[1]; at 3.7 µM,11% (inactive)
same,growth inhibition,[1]; at 11.0 µM,29% (inactive)
same,growth inhibition,[1]; at 33.0 µM,53% (inactive)
same,growth inhibition,[1]; at 100.0 µM,93% (active)
same,growth inhibition,[2]; at 1.2 µM,4% (inactive)
same,growth inhibition,[2]; at 3.7 µM,12% (inactive)
same,growth inhibition,[2]; at 11.0 µM,31% (inactive)
same,growth inhibition,[2]; at 33.0 µM,52% (inactive)
same,growth inhibition,[2]; at 100.0 µM,70% (active)
same,growth inhibition,[3]; at 1.2 µM,6% (inactive)
same,growth inhibition,[3]; at 3.7 µM,12% (inactive)
same,growth inhibition,[3]; at 11.0 µM,23% (inactive)
same,growth inhibition,[3]; at 33.0 µM,50% (inactive)
same,growth inhibition,[3]; at 100.0 µM,88% (active)
same,growth inhibition,[4]; at 1.2 µM,5% (inactive)
same,growth inhibition,[4]; at 3.7 µM,7% (inactive)
same,growth inhibition,[4]; [16],24% (inactive) and 10% (inactive)
same,growth inhibition,[4]; at 11.0 µM,21% (inactive)
same,growth inhibition,[4]; at 33.0 µM,40% (inactive)
same,growth inhibition,[4]; [17],48% (inactive) and 56% (inactive) and 87% (active)
same,growth inhibition,[4]; at 50.0 µM,91.7% (active) and 24.9% (inactive) and 57.1% (inactive)
same,growth inhibition,[4]; at 100.0 µM,84% (active)
same,growth inhibition,[5]; at 1.2 µM,-2% (inactive)
same,growth inhibition,[5]; at 3.7 µM,2% (inactive)
same,growth inhibition,[5]; [16],-5% (inactive) and 6% (inactive) and 1% (inactive)
same,growth inhibition,[5]; at 11.0 µM,31% (inactive)
same,growth inhibition,[5]; at 33.0 µM,52% (inactive)
same,growth inhibition,[5]; [17],39% (inactive) and 48% (inactive) and 87% (active)
same,growth inhibition,[5]; at 50.0 µM,51.7% (inactive) and 26.8% (inactive) and 80.2% (active)
same,growth inhibition,[5]; at 100.0 µM,82% (active)
same,growth inhibition,[6]; at 1.2 µM,0% (inactive)
same,growth inhibition,[6]; at 3.7 µM,-1% (inactive)
same,growth inhibition,[6]; at 11.0 µM,8% (inactive)
same,growth inhibition,[6]; at 33.0 µM,20% (inactive)
same,growth inhibition,[6]; at 100.0 µM,59% (inactive)
same,growth inhibition,[7]; [16],-10% (inactive) and 9% (inactive) and 13% (inactive)
same,growth inhibition,[7]; [17],35% (inactive) and 52% (inactive) and 71% (active)
same,growth inhibition,[7]; at 50.0 µM,78.5% (active) and 54.9% (inactive) and 60.7% (inactive)
same,growth inhibition,[8]; at 1.2 µM,-2% (inactive)
same,growth inhibition,[8]; at 3.7 µM,3% (inactive)
same,growth inhibition,[8]; at 11.0 µM,22% (inactive)
same,growth inhibition,[8]; at 33.0 µM,52% (inactive)
same,growth inhibition,[8]; at 100.0 µM,76% (active)
same,growth inhibition,[9]; [16],4% (inactive) and 3% (inactive)
same,growth inhibition,[9]; [17],54% (inactive) and 48% (inactive) and 81% (active)
same,growth inhibition,[9]; at 50.0 µM,54.4% (inactive) and 55.3% (inactive) and 78.8% (active)
same,growth inhibition,[10]; at 1.2 µM,-3% (inactive)
same,growth inhibition,[10]; at 3.7 µM,0% (inactive)
same,growth inhibition,[10]; [16],-1% (inactive) and 10% (inactive) and 14% (inactive)
same,growth inhibition,[10]; at 11.0 µM,33% (inactive)
same,growth inhibition,[10]; at 33.0 µM,75% (active)
same,growth inhibition,[10]; [17],38% (inactive) and 79% (active) and 90% (active)
same,growth inhibition,[10]; at 50.0 µM,96.8% (active) and 45.6% (inactive) and 87.4% (active)
same,growth inhibition,[10]; at 100.0 µM,92% (active)
same,growth inhibition,[11]; at 1.2 µM,2% (inactive)
same,growth inhibition,[11]; at 3.7 µM,12% (inactive)
same,growth inhibition,[11]; at 11.0 µM,28% (inactive)
same,growth inhibition,[11]; at 33.0 µM,39% (inactive)
same,growth inhibition,[11]; at 100.0 µM,80% (active)
same,growth inhibition,[12]; at 1.2 µM,4% (inactive)
same,growth inhibition,[12]; at 3.7 µM,2% (inactive)
same,growth inhibition,[12]; at 11.0 µM,22% (inactive)
same,growth inhibition,[12]; at 33.0 µM,44% (inactive)
same,growth inhibition,[12]; at 100.0 µM,91% (active)
same,growth inhibition,[13]; at 1.2 µM,2% (inactive)
same,growth inhibition,[13]; at 3.7 µM,10% (inactive)
same,growth inhibition,[13]; at 11.0 µM,37% (inactive)
same,growth inhibition,[13]; at 33.0 µM,67% (inactive)
same,growth inhibition,[13]; at 100.0 µM,94% (active)
same,growth inhibition,[14]; [16],23% (inactive) and 28% (inactive) and 26% (inactive)
same,growth inhibition,[14]; [17],85% (active) and 87% (active) and 93% (active)
same,growth inhibition,[14]; at 50.0 µM,86.9% (active) and 85.9% (active) and 95.2% (active)
same,growth inhibition,[15]; at 1.2 µM,5% (inactive)
same,growth inhibition,[15]; at 3.7 µM,13% (inactive)
same,growth inhibition,[15]; at 11.0 µM,39% (inactive)
same,growth inhibition,[15]; at 33.0 µM,67% (inactive)
same,growth inhibition,[15]; at 100.0 µM,92% (active)
